The values that follow come from paper PMC6451091, “NextPBM: a platform to study cell-specific transcription factor binding and cooperativity”.

Whole data set: some 3,700 sequences, median “z-score” near 4, cut for the highest 2% near 8.4. What follows is part of a selection rich in the highest values, with near analogues and random picks from the rest.

Assay [1] addresses PU.1 (IVT) (UniProt P17947 1-270). Nature of the assay: protein-binding microarray (PBM); 20 mM HEPES pH 7.9, 100 mM NaCl, 1 mM DTT, 0.2 mg/mL BSA, 0.02% Triton X-100, 2% milk, 0.4 mg/mL salmon testes DNA; 1 h; temperature not stated; high values mean tight binding. The conditions noted are these: dsDNA, one strand shown. The method in brief: (§1)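 Custom double-stranded DNA microarrays bearing 20-bp genomic sites and single-nucleotide variants (10 probes per site, 5 per orientation) were incubated for 1 h with full-length untagged PU.1 made by coupled human in vitro transcription/translation, in HEPES pH 7.9 with 100 mM NaCl, 2% milk and salmon testes DNA. Anti-PU.1 and a fluorescent secondary antibody detected the bound protein. Each binding value is a z-score from scanned fluorescence after linear-regression normalisation.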

The target is the same in assay [2]. The assay is described as above. The conditions noted are these: dsDNA, one strand shown. The method in brief: as §1
The source holds these as a separate data set.

In the assay with PU.1 (IVT) [1], “GCCTAGCACTTTAAAGGGAAATACTGTGGGTGCTAGGTCTTGATTCGCTTGACGCTGCTG” yielded a binding signal of 1.36 z-score.

As for “GCCTAGCACAGAAACAGGAACTGAGGCCAGTGCTAGGTCTTGATTCGCTTGACGCTGCTG”, the binding signal with PU.1 (IVT) [2] worked out at 4.78 z-score. On the same count and under the same terms, the figure for “GCCTAGCACGAAAACAGGAAGTCCGATAGGTGCTAGGTCTTGATTCGCTTGACGCTGCTG” is 7.15 z-score.

Sequence “GCCTAGCACTGGGAGAGGAAGTGATGAGCGTGCTAGGTCTTGATTCGCTTGACGCTGCTG” yielded a binding signal in the assay with PU.1 (IVT) [1] of 4.01 z-score. “GCCTAGCACAAGCAGAGGAAGTGAGATTTGTGCTAGGTCTTGATTCGCTTGACGCTGCTG” yielded a binding signal in the assay with PU.1 (IVT) [2] of 3.71 z-score. Still for that read-out and setting: for “GCCTAGCACCAAAAAGGGAAGTGGACGCTGTGCTAGGTCTTGATTCGCTTGACGCTGCTG” the value was 6.7 z-score; for “GCCTAGCACATCATCAGGAACTGAAACTGGTGCTAGGTCTTGATTCGCTTGACGCTGCTG”, 1.18 z-score. As to “GCCTAGCACAAAGAGAGGAAGTCCCAAGAGTGCTAGGTCTTGATTCGCTTGACGCTGCTG”, the binding signal with PU.1 (IVT) [1] worked out at 3.78 z-score. Same read-out and setting: the figure for “GCCTAGCACTCAAGAAGGAAGTGCCAAATGTGCTAGGTCTTGATTCGCTTGACGCTGCTG” is 3.31 z-score. “GCCTAGCACAGAAAAAGGAACTGTGCCCCGTGCTAGGTCTTGATTCGCTTGACGCTGCTG” displayed a binding signal in the assay with PU.1 (IVT) [2] of 3.05 z-score. “GCCTAGCACAGCAAGAGGAAGTCAAGTACGTGCTAGGTCTTGATTCGCTTGACGCTGCTG”: the binding signal with PU.1 (IVT) [1] amounted to 4.55 z-score. “GCCTAGCACAGAAAGAGGAAATGACCTATGTGCTAGGTCTTGATTCGCTTGACGCTGCTG” returned a binding signal with PU.1 (IVT) [1] of 5.8 z-score. For the sequence “GCCTAGCACAGAAAGAGGAAGTGACACTTGTGCTAGGTCTTGATTCGCTTGACGCTGCTG”, the binding signal with PU.1 (IVT) [2] turned out to be 8.52 z-score. Consider “GCCTAGCACAGAAAGAGGAAGTTATGTGCGTGCTAGGTCTTGATTCGCTTGACGCTGCTG”, for which the binding signal in the assay with PU.1 (IVT) [2] was 8.58 z-score. With “GCCTAGCACAGGAAGAGGAAGTGACAGATGTGCTAGGTCTTGATTCGCTTGACGCTGCTG”, the binding signal with PU.1 (IVT) [1] is 6.27 z-score. In the case of “GCCTAGCACAGAAAGAGGAAGAGCCTCAGGTGCTAGGTCTTGATTCGCTTGACGCTGCTG”, the binding signal in the assay with PU.1 (IVT) [1] was 5.13 z-score. For the sequence “GCCTAGCACGAAAAGAGGAAGTCAAACCAGTGCTAGGTCTTGATTCGCTTGACGCTGCTG”, the binding signal in the assay with PU.1 (IVT) [2] was 8.22 z-score. “GCCTAGCACAGAAAGAGGAAGAGAAACTTGTGCTAGGTCTTGATTCGCTTGACGCTGCTG” returned a binding signal in the assay with PU.1 (IVT) [1] of 4.63 z-score. Take “GCCTAGCACGAAAAGAGGAAGTGTAACCAGTGCTAGGTCTTGATTCGCTTGACGCTGCTG”: the binding signal with PU.1 (IVT) [2] amounted to 8.52 z-score.

“GCCTAGCACTGAAAGAGGAAGTGTAACCAGTGCTAGGTCTTGATTCGCTTGACGCTGCTG” returned a binding signal with PU.1 (IVT) [2] of 7.2 z-score. The same measure, in the same setting: for “GCCTAGCACAGAAAGAGGAAGTTCCCGTCGTGCTAGGTCTTGATTCGCTTGACGCTGCTG” the value was 8.56 z-score; for “GCCTAGCACAGAAAGAGGAAGTCGAGGTGGTGCTAGGTCTTGATTCGCTTGACGCTGCTG”, 7.74 z-score. In turn, “GCCTAGCACAGAAAGAGGAAGTCTCTGCCGTGCTAGGTCTTGATTCGCTTGACGCTGCTG” had a binding signal with PU.1 (IVT) [2] of 7.37 z-score. In the assay with PU.1 (IVT) [1], “GCCTAGCACACCAGGAGGAAGTGGTTGCAGTGCTAGGTCTTGATTCGCTTGACGCTGCTG” returned a binding signal of 4.06 z-score. In the assay with PU.1 (IVT) [2], “GCCTAGCACCGAAAGAGGAAGTGCAACCAGTGCTAGGTCTTGATTCGCTTGACGCTGCTG” came in with a binding signal of 7.64 z-score. For “GCCTAGCACGATAAGAGGAAGTGCTCTGTGTGCTAGGTCTTGATTCGCTTGACGCTGCTG”, in the assay with PU.1 (IVT) [1], the binding signal was 6.52 z-score. On to “GCCTAGCACTTTAAAGGGAAATGAAACTGGTGCTAGGTCTTGATTCGCTTGACGCTGCTG”, for which the binding signal in the assay with PU.1 (IVT) [2] was determined as 1.39 z-score. For “GCCTAGCACGAAAAGAGGAACAGCCTCTGGTGCTAGGTCTTGATTCGCTTGACGCTGCTG”, the binding signal in the assay with PU.1 (IVT) [1] turned out to be 5.13 z-score. Still for that read-out and setting: for “GCCTAGCACGAAAGGGGGAAGTGACTAAGGTGCTAGGTCTTGATTCGCTTGACGCTGCTG” the value was 5.51 z-score; for “GCCTAGCACTCTCTGAGGAAGTGAAACTCGTGCTAGGTCTTGATTCGCTTGACGCTGCTG”, 2.86 z-score.

In the assay with PU.1 (IVT) [2], “GCCTAGCACAGAAAGAGGAAGTGCTGAGGGTGCTAGGTCTTGATTCGCTTGACGCTGCTG” had a binding signal of 7.75 z-score. Sequence “GCCTAGCACAAAAAAAGGATATGAAAGTAGTGCTAGGTCTTGATTCGCTTGACGCTGCTG” registered a binding signal with PU.1 (IVT) [1] of 0.953 z-score. The sequence “GCCTAGCACAAAAAGAGGAACTGAATGTCGTGCTAGGTCTTGATTCGCTTGACGCTGCTG” displayed a binding signal with PU.1 (IVT) [2] of 7.27 z-score.

In the assay with PU.1 (IVT) [2], “GCCTAGCACGAAAGGAGGAAGTACTGTGGGTGCTAGGTCTTGATTCGCTTGACGCTGCTG” had a binding signal of 6.78 z-score. Turning to “GCCTAGCACAGAAAGAGGAAGTGGAAGAGGTGCTAGGTCTTGATTCGCTTGACGCTGCTG”, in the assay with PU.1 (IVT) [2], the binding signal was found to be 8.16 z-score.

For the sequence “GCCTAGCACAGAAAGAGGAAGTGCCTCTTGTGCTAGGTCTTGATTCGCTTGACGCTGCTG”, the binding signal with PU.1 (IVT) [2] was 8.4 z-score. Consider “GCCTAGCACAGAAAGAGGAAGAGCTGCCAGTGCTAGGTCTTGATTCGCTTGACGCTGCTG”, for which the binding signal in the assay with PU.1 (IVT) [1] was 4.1 z-score.

Take “GCCTAGCACTCAAGGAGGAAGTGAGAGATGTGCTAGGTCTTGATTCGCTTGACGCTGCTG”: the binding signal with PU.1 (IVT) [1] was found to be 4.31 z-score.

In the assay with PU.1 (IVT) [1], “GCCTAGCACGTTTTGAGGAACTGAAACTCGTGCTAGGTCTTGATTCGCTTGACGCTGCTG” displayed a binding signal of 4.5 z-score. Still for that read-out and setting: for “GCCTAGCACCGAAAAGGGAAATACTGTGAGTGCTAGGTCTTGATTCGCTTGACGCTGCTG” the value was 2.65 z-score.
